In PubChem BioAssay (NCATS):
Records with an inconclusive call do not appear. Unmarked numbers belong to inactive results. Activity calls are given as the source filed them. The call rests on the fitted dose curve; in most records, active means well fitted cell-killing curve with a large enough effect; inconclusive means small, poorly fitted or top-dose-only effect, or effect the other way; inactive means no such curve, though single readings can be large or run the other way.

Test: Quantitative High-Throughput drug screen in 47 multiple myeloma cell lines against the NCATS MIPE library collection: PE2_PLB cell viability assay (AID 1919869); further: nearly all actives have a fitted effect of over 35% in size
Settings: PE2_PLB myeloma cells viability, ATP luminescence, 48 h; series mostly up to 45.8 µM; viability (% of control): at the top concentration
Procedure, shortened: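 500 cells/well; MIPE 4.0 drugs pin-transferred; 48 h, 37C, 5% CO2. CellTiter-Glo, 5 min RT, luminescence. Controls: DMSO 100%, media 0%.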
Potency means the concentration at half of the fitted maximal effect.

SMILES	viability (% of control) [%]	Potency
O=C(Oc1ccc([N+](=O)[O-])cc1)N1CCN(Cc2cccc(Oc3ccccc3)c2)CC1	101	
C[C@@H]1O[C@@H](O[C@@H]2C=C3CC[C@@H]4[C@@H](CC[C@]5(C)[C@H](c6ccc(=O)oc6)CC[C@@]45O)[C@@]3(C)CC2)[C@H](O)[C@H](O)[C@H]1O		26.4 nM (active)
CC[C@@]1(O)C(=O)OCc2c1cc1n(c2=O)Cc2cc3ccccc3nc2-1		209 nM (active)
NC1=NC(=O)N2CC12 (configuration not stated)		13200 nM (active)
C[C@]12Cc3cn[nH]c3C[C@@H]1CC[C@@H]1[C@H]2CC[C@@]2(C)[C@H]1CC[C@]2(C)O	114	
CC1=C(O)C(=O)C=C2C1=CC=C1[C@@]2(C)CC[C@@]2(C)[C@@H]3C[C@](C)(C(=O)O)CC[C@]3(C)CC[C@]12C		743 nM (active)
CC=C(C)C(=O)O[C@H]1C(C)=C2[C@@H]3OC(=O)[C@@](C)(O)[C@@]3(O)[C@@H](OC(=O)CCC)C[C@](C)(OC(C)=O)[C@@H]2[C@@H]1OC(=O)CCCCCCC		264 nM (active)
COCC1(CO)C(=O)C2CCN1CC2 (configuration not stated)		2960 nM (active)
CN1CCN(c2ccc([N+](=O)[O-])c3no[n+]([O-])c23)CC1		23500 nM (active)
C[C@]12CCC(=O)C(O)=C1CC[C@@H]1[C@H]3CCC(=O)[C@@]3(C)CC[C@@H]12	87.2	
COc1cc([C@@H]2c3cc4c(cc3[C@@H](O)C3COC(=O)C32)OCO4)cc(OC)c1O (some centres not stated)		52.6 nM (active)
COc1ccc2c(c1)[C@]13CCCCC1C(C2)N(C)CC3 (some centres not stated)	92	
